The panel holds about 79,000 compounds, 15% with a hit somewhere; the sample as a whole holds those more often. The source made the active and inactive calls. No stated cut-off is given here; in the data, active means growth inhibition above about 70%; inactive means the rest.
Assays:
[1] = NCI Yeast Anticancer Drug Screen. Data for the rad50EPP+ strain (AID 151);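 further: 0% = growth of vehicle-treated control cultures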; settings: S. cerevisiae rad50 mutant strain, active compounds read high
In short: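 Measured: growth inhibition of rad50EPP+ yeast. Reference: vehicle-treated controls. Screen uses strains with defined genetic alterations in DNA damage repair or cell cycle control.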

[2] = NCI Yeast Anticancer Drug Screen. Data for the rad50 strain (AID 155);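 further: 0% = growth of vehicle-only cultures of the same strain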; settings: S. cerevisiae rad50 strain growth inhibition, active compounds read high
In short: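 Relative growth inhibition (compound vs vehicle) was measured in yeast with a defined repair-gene alteration.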

[3] = NCI Yeast Anticancer Drug Screen. Data for the rad14 strain (AID 159);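 further: 0% = growth of vehicle-treated control cultures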; settings: S. cerevisiae rad14 strain growth inhibition, active compounds read high
In short: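 Screen for anticancer potential: a yeast strain altered in DNA damage repair is grown with compound, and reduced growth is quantified against vehicle controls.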

[4] = NCI Yeast Anticancer Drug Screen. Data for the CLN2oe strain (AID 163);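 further: 0% = growth of vehicle-only control cultures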; settings: S. cerevisiae CLN2oe strain, active compounds read high
In short: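 Cells of an engineered yeast line with disturbed cell-cycle regulation are treated with compound. Inhibition of growth is then calculated relative to the vehicle-treated reference.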

[5] = NCI Yeast Anticancer Drug Screen. Data for the cln2 rad14 strain (AID 165);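 further: 0% = growth equal to vehicle treated cultures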; settings: S. cerevisiae cln2 rad14 strain, active compounds read high
In short: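 Strain: cln2 rad14 yeast, altered in cell cycle control and DNA damage repair. Read-out: growth inhibition vs vehicle.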

[6] = NCI Yeast Anticancer Drug Screen. Data for the bub3 strain (AID 167); settings: S. cerevisiae bub3 mutant strain, active compounds read high
In short: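 Screening used yeast with an engineered genetic alteration affecting cell cycle control. Compound-exposed cultures were compared with vehicle cultures, and reduced growth was taken as inhibition.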

[7] = NCI Yeast Anticancer Drug Screen. Data for the mlh1 strain (AID 171);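 further: 0% = growth of vehicle-treated control cultures of the same strain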; settings: S. cerevisiae mlh1 strain growth inhibition, active compounds read high
In short: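 Test agents were incubated with yeast bearing a defined DNA damage repair or cell cycle control alteration; values are growth inhibition normalised to vehicle-treated cultures.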

[8] = NCI Yeast Anticancer Drug Screen. Data for the sgs1 strain (AID 173);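 further: 0% = growth of vehicle-only control cultures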; settings: S. cerevisiae sgs1 mutant, active compounds read high
In short: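 Strain with an altered DNA repair or cell cycle pathway exposed to compound. Growth then measured. Value = inhibition versus vehicle control.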

[9] = NCI Yeast Anticancer Drug Screen. Data for the mlh1 rad18 strain (AID 175); settings: S. cerevisiae mlh1 rad18 strain growth inhibition, active compounds read high
In short: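 A repair-deficient yeast strain is exposed to test compound, and growth is scored relative to vehicle-treated controls.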

[10] = NCI Yeast Anticancer Drug Screen. Data for the rad18 strain (AID 177); settings: S. cerevisiae rad18 mutant growth inhibition, active compounds read high
In short: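 DNA-repair-defective yeast; compound treatment; growth inhibition scored against vehicle.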

[11] = NCI Yeast Anticancer Drug Screen. Data for the wt1 strain (AID 149);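 further: 0% = growth of vehicle-treated wt1 cultures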; settings: S. cerevisiae wt1 strain (SPY 50644) growth inhibition, active compounds read high
In short: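 Using yeast strain wt1, compound-induced growth inhibition was determined against vehicle-treated cultures.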

[12] = NCI Yeast Anticancer Drug Screen. Data for the mec2-1 strain (AID 157); settings: S. cerevisiae mec2-1 strain, active compounds read high
In short: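 Compounds were applied to mec2-1 yeast cells. Their growth was then compared with that of vehicle-treated cultures to give growth inhibition.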

[13] = NCI Yeast Anticancer Drug Screen. Data for the sgs1 mgt1 strain (AID 161);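 further: 0% = growth of cultures given vehicle only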; settings: S. cerevisiae sgs1 mgt1 strain, active compounds read high
In short: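 Compounds are added to genetically altered yeast, and growth is compared with cultures given vehicle alone to give percent inhibition.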

[14] = NCI Yeast Anticancer Drug Screen. Data for the wt2 strain (AID 169);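 further: 0% = growth of vehicle-treated yeast cultures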; settings: S. cerevisiae wt2 strain growth inhibition, active compounds read high
In short: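 Growth of compound-treated yeast is measured and expressed as inhibition relative to vehicle-only controls.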

[15] = NCI Yeast Anticancer Drug Screen. Data for the mgt1 strain (AID 153); settings: S. cerevisiae mgt1 mutant growth inhibition, active compounds read high
In short: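 Compounds were applied to mgt1 mutant yeast, and growth was then compared against vehicle-treated control cultures to give percent inhibition.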

[16] = at 5.0 µM (retest, dose inferred, filed as 0.5)
[17] = at 50.0 µM (retest, dose inferred, filed as 5.0)

Measured: growth inhibition

COc1ccc(N2C(=O)CC(Cl)C2=O)cc1 (stereo not given)
active: [1]; at 100.0 µM 99% | [2]; at 33.0 µM 79% | [2]; [17] 96% | [2]; at 50.0 µM 99.2% | [2]; at 100.0 µM 99% | [3]; at 33.0 µM 98% | [3]; at 100.0 µM 100% | [4]; at 100.0 µM 78% | [5]; at 50.0 µM 97% | [6]; at 33.0 µM 92% | [6]; at 50.0 µM 97.9% | [6]; at 100.0 µM 100% | [7]; at 100.0 µM 100% | [8]; at 33.0 µM 93% | [8]; at 100.0 µM 99% | [9]; at 50.0 µM 97.1% | [10]; at 100.0 µM 99%
inactive: [1]; at 1.2 µM -9% | [1]; at 3.7 µM -18% | [1]; at 11.0 µM 22% | [1]; at 33.0 µM 66% | [2]; at 1.2 µM -16% | [2]; at 3.7 µM -11% | [2]; [16] -128% | [2]; at 11.0 µM 15% | [3]; at 1.2 µM -6% | [3]; at 3.7 µM 1% | [3]; at 11.0 µM 13% | [4]; at 1.2 µM -12% | [4]; at 3.7 µM -12% | [4]; at 11.0 µM -12% | [4]; at 33.0 µM 0% | [5]; [16] -60% | [5]; [17] 8% | [6]; at 1.2 µM -15% | [6]; at 3.7 µM -8% | [6]; [16] -75% | [6]; at 11.0 µM 1% | [6]; [17] 69% | [7]; at 1.2 µM -14% | [7]; at 3.7 µM -10% | [7]; at 11.0 µM -10% | [7]; at 33.0 µM 40% | [8]; at 1.2 µM -3% | [8]; at 3.7 µM 0% | [8]; at 11.0 µM 24% | [9]; [16] -137% | [9]; [17] 32% | [10]; at 1.2 µM -12% | [10]; at 3.7 µM -10% | [10]; at 11.0 µM 1% | [10]; at 33.0 µM 38%

O=Nn1c2ccccc2c2cc([N+](=O)[O-])ccc21
inactive: [11]; at 1.2 µM -27% | [11]; at 3.7 µM -23% | [11]; at 11.0 µM -14% | [11]; at 33.0 µM 49% | [1]; at 1.2 µM 8% | [1]; at 3.7 µM 15% | [1]; at 11.0 µM 27% | [1]; at 33.0 µM 66% | [2]; at 1.2 µM 15% | [2]; at 3.7 µM 24% | [2]; [16] 47% | [2]; at 11.0 µM 53% | [12]; at 1.2 µM -16% | [12]; at 3.7 µM -1% | [12]; [16] 51% | [12]; at 11.0 µM 11% | [12]; at 33.0 µM 59% | [3]; at 1.2 µM -19% | [3]; at 3.7 µM -5% | [3]; at 11.0 µM 1% | [3]; at 33.0 µM 61% | [13]; [16] -26% | [13]; [17] 27% | [4]; at 1.2 µM -32% | [4]; at 3.7 µM -9% | [4]; at 11.0 µM -9% | [4]; at 33.0 µM 55% | [5]; [16] 35% | [5]; [17] 62% | [6]; at 1.2 µM 4% | [6]; at 3.7 µM 19% | [6]; [16] 19% | [6]; at 11.0 µM 55% | [14]; at 1.2 µM -28% | [14]; at 3.7 µM -22% | [14]; at 11.0 µM 8% | [14]; at 33.0 µM 59% | [7]; at 1.2 µM -35% | [7]; at 3.7 µM -29% | [7]; at 11.0 µM -3% | [7]; at 33.0 µM 48% | [8]; at 1.2 µM -8% | [8]; at 3.7 µM -14% | [8]; at 11.0 µM -1% | [8]; at 33.0 µM 65% | [9]; [16] 39% | [10]; at 1.2 µM -10% | [10]; at 3.7 µM -6% | [10]; at 11.0 µM 37%
active: [11]; at 100.0 µM 92% | [1]; at 100.0 µM 85% | [2]; at 33.0 µM 89% | [2]; [17] 92% | [2]; at 50.0 µM 81.9% | [2]; at 100.0 µM 93% | [12]; [17] 91% | [12]; at 50.0 µM 75.8% | [12]; at 100.0 µM 93% | [3]; at 100.0 µM 93% | [13]; at 50.0 µM 84.5% | [4]; at 100.0 µM 94% | [5]; at 50.0 µM 72.9% | [6]; at 33.0 µM 88% | [6]; [17] 71% | [6]; at 50.0 µM 84.8% | [6]; at 100.0 µM 96% | [14]; at 100.0 µM 91% | [7]; at 100.0 µM 89% | [8]; at 100.0 µM 92% | [9]; [17] 97% | [9]; at 50.0 µM 80% | [10]; at 33.0 µM 84% | [10]; at 100.0 µM 93%

CC(=O)[C@]1(O)Cc2c(O)c3c(c(O)c2[C@@H](OC2CC(N)C(O)C(C)O2)C1)C(=O)c1c(OCc2ccccc2)cccc1C3=O (stereo not given in full)
inactive: [11]; at 1.2 µM -9% | [11]; at 3.7 µM -4% | [11]; at 11.0 µM 5% | [11]; at 33.0 µM -4% | [11]; at 100.0 µM 7% | [1]; at 1.2 µM 18% | [1]; at 3.7 µM 21% | [1]; at 11.0 µM 28% | [1]; at 33.0 µM 46% | [1]; at 100.0 µM 65% | [15]; at 1.2 µM -2% | [15]; at 3.7 µM 8% | [15]; at 11.0 µM 5% | [15]; at 33.0 µM 14% | [15]; at 100.0 µM 43% | [2]; at 1.2 µM 14% | [2]; at 3.7 µM 24% | [2]; [16] 9% | [2]; at 11.0 µM 44% | [12]; at 1.2 µM 4% | [12]; at 3.7 µM -10% | [12]; [16] -9% | [12]; at 11.0 µM -1% | [12]; at 33.0 µM 2% | [12]; [17] 24% | [12]; at 50.0 µM 12.4% | [12]; at 100.0 µM 28% | [3]; at 1.2 µM 7% | [3]; at 3.7 µM 18% | [3]; at 11.0 µM 18% | [3]; at 33.0 µM 27% | [3]; at 100.0 µM 51% | [13]; [16] 11% | [13]; [17] 46% | [13]; at 50.0 µM 9.95% | [4]; at 1.2 µM 5% | [4]; at 3.7 µM 16% | [4]; at 11.0 µM 27% | [4]; at 33.0 µM 30% | [4]; at 100.0 µM 31% | [5]; [16] 4% | [5]; [17] 35% | [5]; at 50.0 µM -1.65% | [6]; at 1.2 µM -2% | [6]; at 3.7 µM 1% | [6]; [16] 10% | [6]; at 11.0 µM 5% | [6]; at 33.0 µM 18% | [6]; [17] 36% | [6]; at 50.0 µM 17.4% | [6]; at 100.0 µM 33% | [14]; at 1.2 µM -69% | [14]; at 3.7 µM -65% | [14]; at 11.0 µM -53% | [14]; at 33.0 µM -16%
active: [2]; at 33.0 µM 71% | [2]; [17] 83% | [2]; at 50.0 µM 72.8% | [2]; at 100.0 µM 92% | [14]; at 100.0 µM 92%
